Screening data as filed in PubChem.
Nrf2 activator = Nrf2 pathway activation; AREc32 ARE-luciferase reporter (MCF7-derived line), luminescence, 24 h; 0.31% of 410,000 active; Potency, µM (top dose mostly 46.1 µM), without a hit: at the highest dose activation, actives largely listed as activators; further: potency means the concentration at half of the fitted maximal effect; % of control where 0% means no effect; nearly all actives have a fitted effect of over 65% in size
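Luciferase luminescence (Steady-Glo, 30 min at room temperature) served as the read-out of ARE activation in AREc32 cells treated with compounds for 24 hr at 37 deg C.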
A549 tox-1 = A549 cytotoxicity, counter-screen for Nrf2 inhibitors; A549 ARE-Fluc cells, CellTiter-Fluor viability, 18-24 h; Potency, µM (titrated, usually from 46 µM), inactives show top-dose activity change, negative = cytotoxicity, actives largely listed as inhibitors; 0.16% of 390,000 active; AID 504648; further: potency means the concentration at half of the fitted maximal effect; on the % scale 0 is the no-effect control and ±100 the full control effect
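A549 ARE_Fluc cells in 5% FBS OPTI-MEM were exposed to compounds in concentration-response for 18-24 h at 37 deg C. Viability was read by CellTiter-Fluor fluorescence (Ex 405/Em 525) after 30 min, before the luciferase read.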
IL2 activator = IL-2 activation | 0.065% of 360,000 active | IL-2 activation reporter assay, cell-based qHTS; stimulated with anti-CD3/CD4/CD28 beads; in transgenic mouse T cells | activation, % (series mostly up to about 46 µM); in the data active means activation above about 50%; inconclusive means mostly about 30% to 49%; further: 0% is about no effect
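Readout is EGFP and DsRed signal by fluorescent plate cytometry after 18 h at 37 degrees C. Transgenic mouse T cells (750/well) received compound for 60 min before bead stimulation (anti-CD3, anti-CD4, anti-CD28); memory T cells served as non-tolerant control.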
Nrf2 inh = inhibitors of Nrf2 signaling. A549 ARE-Fluc reporter, luciferase luminescence, 18-24 h. Potency, µM (top dose mostly 46 µM), for inactives: at the top dose activity change, negative = inhibition, actives largely listed as inhibitors. 2.1% of 360,000 active. AID 504444; further: potency means the concentration at half of the fitted maximal effect; on the % scale 0 is the no-effect control and ±100 the full control effect; nearly all actives have a fitted effect of over 60% in size
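Cells were seeded and rested 2 h, then exposed to compounds for 18-24 h. CellTiter-Fluor was read first as a viability measure. BugLite was added 15 min before the final luminescent read of ARE-luciferase activity in A549 cells.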
FLuc counter 3 = counter-screen for Nrf2 inhibitors: firefly luciferase enzyme inhibition; shares compounds with Nrf2 inh; 4% of 1,400 active; purified firefly luciferase, luminescence inhibition; Potency, µM (doses to about 57.5 µM), without a hit: top-dose activity change, negative = inhibition, usual class: inhibitors; further: potency means the concentration at half of the fitted maximal effect; on the % scale 0 is the no-effect control and ±100 the full control effect; nearly all actives have a fitted effect of over 65% in size
Target sequence (P08659 whole entry, looked up): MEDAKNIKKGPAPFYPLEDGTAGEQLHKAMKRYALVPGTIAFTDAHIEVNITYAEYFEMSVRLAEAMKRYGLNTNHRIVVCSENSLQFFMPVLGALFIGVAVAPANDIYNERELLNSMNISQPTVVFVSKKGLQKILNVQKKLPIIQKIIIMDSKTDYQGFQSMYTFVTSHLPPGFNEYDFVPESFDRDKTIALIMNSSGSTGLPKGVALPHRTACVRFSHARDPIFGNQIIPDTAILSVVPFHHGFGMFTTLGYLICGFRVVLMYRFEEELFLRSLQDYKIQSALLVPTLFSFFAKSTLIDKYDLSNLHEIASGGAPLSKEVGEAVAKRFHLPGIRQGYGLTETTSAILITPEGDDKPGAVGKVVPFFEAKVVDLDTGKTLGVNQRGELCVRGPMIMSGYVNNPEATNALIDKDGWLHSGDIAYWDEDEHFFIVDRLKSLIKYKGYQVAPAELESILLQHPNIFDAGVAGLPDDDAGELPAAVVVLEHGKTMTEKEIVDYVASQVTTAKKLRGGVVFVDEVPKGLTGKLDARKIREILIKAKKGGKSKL
A549 tox-2 = A549 cytotoxicity, Nrf2 inhibitor counterscreen; A549 ARE-Fluc cells, cytotoxicity counterscreen; Potency, µM (series often up to 46.1 µM), for the others: at the top dose activity change, negative = cytotoxicity, actives largely listed as inhibitors; AID 720523; 2% of 1,400 active; shares compounds with Nrf2 inh;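 further: potency means the concentration at half of the fitted maximal effect; cells exposed to compounds for 18 to 24 hours; on the % scale 0 is the no-effect control and ±100 the full control effect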
Nrf2 ARE inh = Nrf2 inhibition confirmed, A549 ARE-luciferase; shares compounds with Nrf2 inh; A549 ARE-firefly luciferase reporter, luminescence; Potency, µM (series often up to 46.1 µM), for inactives: at the highest dose activity change, negative = inhibition, most hits filed as inhibitors; 74% of 1,400 active; further: potency means the concentration at half of the fitted maximal effect; on the % scale 0 is the no-effect control and ±100 the full control effect; nearly all actives have a fitted effect of over 65% in size
Starred values were filed as active, the others as inactive. A selection: hits, their analogues and other compounds. The true share with any hit is near 2.3%. Unless noted, the call rests on the fitted dose curve; in most records, active means well fitted curve in the direction sought with a large enough effect; inconclusive means small, poorly fitted or top-dose-only effect, or another doubt; inactive means no such curve, though single readings can be large; an effect the other way counts as inactive or inconclusive.

How did O=C(CNc1cc(S(=O)(=O)N2CCCC2)ccc1OCC(F)(F)F)Nc1ccc(SC(F)F)cc1 do in these assays?
Nrf2 activator: 5.4%; A549 tox-1: inconclusive; IL2 activator: -3.5; Nrf2 inh: 5.17µM*; FLuc counter 3: -2.6%; A549 tox-2: -18.7%; Nrf2 ARE inh: inconclusive

How did CCC(=O)NC(c1ccc(OC)c(OC)c1)c1cc(Cl)c2cccnc2c1O (stereo not given) do in these assays?
Nrf2 activator: 0.6%; A549 tox-1: inconclusive; IL2 activator: -1.2; Nrf2 inh: 5.8µM*; FLuc counter 3: 0.6%; A549 tox-2: -20.1%; Nrf2 ARE inh: 6.51µM*

What do the screens show for `Cc1nn(Cc2ccc(C(=O)Nc3ccccc3C(F)(F)F)o2)c(C)c1Br`?
Nrf2 activator: 1.0%; A549 tox-1: -14.1%; IL2 activator: -1.0; Nrf2 inh: inconclusive

Results for CN(CCOc1ccc(Cl)cc1)C(=O)c1cccc(S(=O)(=O)N2CCN(c3ccccc3)CC2)c1 ?
Nrf2 activator: 0.3%; A549 tox-1: inconclusive; IL2 activator: 0.2; Nrf2 inh: 5.8µM*; FLuc counter 3: -0.3%; A549 tox-2: -13.5%; Nrf2 ARE inh: 23.1µM*

How did CCC(O)c1cc2c(cc1NC(=O)c1ccccc1F)OCCO2 (stereo not given) do in these assays?
Nrf2 activator: -0.2%; A549 tox-1: 18.5%

What do the screens show for `COc1cc2c(oc(=O)c3cc(C)cc(OC)c32)c2c(C3OC(C)C(O)C(C)(O)C3O)ccc(O)c12` (stereo not given)?
Nrf2 activator: -2.0%; A549 tox-1: 5.8µM*; IL2 activator: -6.0; Nrf2 inh: 1.3µM*; FLuc counter 3: -13.1%; A549 tox-2: inconclusive; Nrf2 ARE inh: 1.84µM*

What do the screens show for `Cc1cccc(C)c1NC(=O)CN(C)C(=O)C1CCN(c2ncnc3sc(C)c(C)c23)CC1`?
Nrf2 activator: 0.3%; A549 tox-1: -2.0%; IL2 activator: -5.9; Nrf2 inh: inconclusive

How did CN(c1ccccc1)S(=O)(=O)c1cccc(NC(=O)CCNC(=O)c2ccc([N+](=O)[O-])cc2)c1 do in these assays?
Nrf2 activator: 5.5%; A549 tox-1: -1.2%; IL2 activator: -1.0; Nrf2 inh: inconclusive

Results for CCN(CC)CCC(c1cc(OC)c(OC)c(OC)c1)c1c(OC)cc(OC)c2c(C)cc(=O)oc12 (stereo not given) ?
Nrf2 activator: 10.4%; A549 tox-1: inconclusive; IL2 activator: 1.5; Nrf2 inh: -0.1%

What do the screens show for `CN(Cc1c(F)cccc1Cl)C(=O)c1cccc(S(=O)(=O)N2CCN(Cc3ccccc3)CC2)c1`?
Nrf2 activator: 2.3%; A549 tox-1: 0.2%; IL2 activator: -0.3; Nrf2 inh: inconclusive

How did COc1ccc(CCNc2ccc(N3C(=O)CC(C)C3=O)cc2[N+](=O)[O-])cc1 (stereo not given) do in these assays?
Nrf2 activator: 0.2%; A549 tox-1: -15.4%; IL2 activator: -0.6; Nrf2 inh: 0.1%

Results for CCSc1ncc(Cl)c(C(=O)N(Cc2ccccc2)c2ccc(OC)cc2)n1 ?
Nrf2 activator: 2.2%; A549 tox-1: -8.9%; Nrf2 inh: inconclusive

How did COc1ccc(NS(=O)(=O)c2ccc(N3CCOCC3)c(N)c2)cc1 do in these assays?
Nrf2 activator: -1.0%; A549 tox-1: -17.2%; IL2 activator: -0.7; Nrf2 inh: 3.26µM*; FLuc counter 3: -2.1%; A549 tox-2: 0.4%; Nrf2 ARE inh: 4.11µM*

What do the screens show for `CCn1nc(C)c(CNC(=O)c2ccc(OC3CCN(Cc4ccccn4)CC3)cc2)c1C`?
Nrf2 activator: 0.1%; A549 tox-1: -15.5%; IL2 activator: -3.2; Nrf2 inh: 1.46µM*; FLuc counter 3: 1.3%; A549 tox-2: -5.6%; Nrf2 ARE inh: 1.46µM*

What do the screens show for `COc1ccc(NC(=O)c2ccc(Cl)c(S(=O)(=O)N3CC(C)OC(C)C3)c2)cn1` (stereo not given)?
Nrf2 activator: 3.2%; A549 tox-1: -5.0%; IL2 activator: -0.9; Nrf2 inh: 2.59µM*; FLuc counter 3: 1.0%; A549 tox-2: -7.5%; Nrf2 ARE inh: 7.31µM*

How did O=C(Nc1cccc(S(=O)(=O)C(F)F)c1)c1ccc(S(=O)(=O)N2CCOCC2)cc1 do in these assays?
Nrf2 activator: 1.1%; A549 tox-1: -1.5%; IL2 activator: 2.2; Nrf2 inh: -37.2%

Results for CCOC(=O)Nc1sc2c(c1C(=O)OCC)CCC2 ?
Nrf2 activator: -0.1%; A549 tox-1: 1.2%; IL2 activator: -3.5; Nrf2 inh: 15.3%

What do the screens show for `O=C(Nc1ccc(S(=O)(=O)N2CCCCC2)cc1)c1ccc(CN2CCOCC2)cc1`?
Nrf2 activator: -0.7%; A549 tox-1: -4.0%; IL2 activator: -2.5; Nrf2 inh: 4.61µM*; FLuc counter 3: -0.9%; A549 tox-2: 1.6%; Nrf2 ARE inh: 7.31µM*

How did CCCN1Cc2cccc(C(=O)Nc3cc(C)cc(C)c3)c2C1=O do in these assays?
Nrf2 activator: 0.3%; A549 tox-1: -5.3%; Nrf2 inh: 0.3%

How did O=c1c2ccccc2nc2n1CCN2Cc1ccc(Cl)cc1 do in these assays?
Nrf2 activator: 4.5%; A549 tox-1: -21.2%; IL2 activator: -0.6; Nrf2 inh: 5.8µM*; FLuc counter 3: -15.5%; A549 tox-2: -12.5%; Nrf2 ARE inh: 4.11µM*

What do the screens show for `Cc1cc(C)nc(NS(=O)(=O)c2ccc(NC(=O)c3nc(SC(C)C)ncc3Cl)cc2)n1`?
Nrf2 activator: 5.6%; A549 tox-1: -1.8%; Nrf2 inh: -27.1%

Results for CC1CN(S(=O)(=O)c2cccc(C(=O)N(C)C3CCN(C)CC3)c2)CC(C)O1 (stereo not given) ?
Nrf2 activator: 0.0%; A549 tox-1: -0.8%; IL2 activator: -0.4; Nrf2 inh: 3.8%

What do the screens show for `COCCCNc1nc2ccccc2nc1NS(=O)(=O)c1ccc(Cl)cc1`?
Nrf2 activator: -1.0%; A549 tox-1: 12.1%; IL2 activator: 0.6; Nrf2 inh: 2.1%

Results for CC(C)COc1ccccc1C1CC(=O)Nc2cc3c(cc21)OCO3 (stereo not given) ?
Nrf2 activator: -0.3%; A549 tox-1: -17.3%; Nrf2 inh: 8.2µM*; FLuc counter 3: -19.9%; A549 tox-2: inconclusive; Nrf2 ARE inh: 23.1µM*

Results for CC12CCC(=O)C=C1CCC1C2C(O)CC2(C)C1CCC21OCC1=O (stereo not given) ?
Nrf2 activator: -0.1%; A549 tox-1: -7.5%; IL2 activator: -0.5; Nrf2 inh: inconclusive

Results for COc1ccccc1C(=O)Nc1nc(-c2ccc(S(=O)(=O)N3CCOCC3)cc2)cs1 ?
Nrf2 activator: -0.9%; A549 tox-1: -28.0%; IL2 activator: -1.7; Nrf2 inh: 5.17µM*; FLuc counter 3: -12.3%; A549 tox-2: -16.9%; Nrf2 ARE inh: 1.3µM*
